Laboratory results from PubChem BioAssay (NCI).
Compounds without any hit were thinned out: in the full panel of roughly 83,000, 20% have a hit.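 48-hour exposure, single concentration, 96-well plates; percent growth endpoint where 0 means no net growth. Active: below 10.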 Values without a mark were called inactive. Calls of active or inactive are those of the source.

Assays:
Test in all cases: NCI-60 one-dose screen, 48 h (100 = growth as untreated, 0 = no growth, -100 = all killed)
Conditions in all cases: 10 µM unless noted
NCI-H23 lung = tested on: NCI-H23 lung
NCI-H226 lung = tested on: NCI-H226 lung
NCI-H322M lung = tested on: NCI-H322M lung
HOP-62 NSCLC = tested on: HOP-62 NSCLC
NCI-H460 lung = tested on: NCI-H460 lung
HOP-92 NSCLC = tested on: HOP-92 NSCLC
NCI-H522 lung = tested on: NCI-H522 lung
A549/ATCC NSCLC = tested on: A549/ATCC NSCLC
786-0 renal = tested on: 786-0 renal
COLO 205 colon = tested on: COLO 205 colon
DU-145 prostate = tested on: DU-145 prostate
K-562 leukemia = tested on: K-562 leukemia
MALME-3M melanoma = tested on: MALME-3M melanoma
MDA-MB-231 breast = tested on: MDA-MB-231 breast
RXF 393 renal = tested on: RXF 393 renal
SF-268 CNS = tested on: SF-268 CNS
SF-295 CNS = tested on: SF-295 CNS
SF-539 CNS = tested on: SF-539 CNS
UACC-257 melanoma = tested on: UACC-257 melanoma
M14 melanoma = tested on: M14 melanoma

SMILES	growth (NCI-H23 lung)	growth (NCI-H226 lung)	growth (NCI-H322M lung)	growth (HOP-62 NSCLC)	growth (NCI-H460 lung)	growth (HOP-92 NSCLC)	growth (NCI-H522 lung)	growth (A549/ATCC NSCLC)	growth (786-0 renal)	growth (COLO 205 colon)	growth (DU-145 prostate)	growth (K-562 leukemia)	growth (MALME-3M melanoma)	growth (MDA-MB-231 breast)	growth (RXF 393 renal)	growth (SF-268 CNS)	growth (SF-295 CNS)	growth (SF-539 CNS)	growth (UACC-257 melanoma)	growth (M14 melanoma)
Cc1cccc(NC(=O)c2sc3nc4c(cc3c2N)CN(Cc2ccccc2)CC4)c1C	51.3%	60%	40.4%	32.3%	12.5%	35.2%	11.3%	31.1%	31.9%	-0.373% (active)	0.783% (active)	13.1%	53.5%	45.2%	16.9%	41.4%	27.6%	19.8%	87.9%	4.27% (active)
Nn1c(SCC(=O)Nc2ccc(Cl)cc2)nnc1-c1cc(F)c(Cl)cc1Cl	93%	93.5%	80.2%	55.8%	90%	76.6%	66.1%	87.2%	93.4%	96.6%	108%	77.4%	92.6%	81.8%	117%	97.4%	87.9%	92.9%	98.2%	96.9%
CC(=O)OCC1OC(OC2C(COC(C)=O)OC(OCCC[S-])C(OC(C)=O)C2OC(C)=O)C(OC(C)=O)C(OC(C)=O)C1OC(C)=O.[Au+].c1ccc(CN2[CH-]N(Cc3ccccc3)C(c3ccccc3)=C2c2ccccc2)cc1 (stereo not given)	12.1%	25.3%	52%	31.8%	15%	-11.4% (active)	-30.8% (active)	23.2%	9.05% (active)	-37.4% (active)	26.1%	4.75% (active)	-8.9% (active)	-34.7% (active)	25.7%	40.1%	7.32% (active)	35.6%	12.5%	25%
C=CCn1c(CN2CCN(c3cc4c(cc3F)c(=O)c(C(=O)O)cn4C3CC3)CC2)n[nH]c1=S	104%	110%	88.6%	99.8%	108%	104%	87.9%	101%	95.6%	102%	103%	89.6%	85.4%	116%	115%	97.5%	101%	98.8%	105%	107%
COC(=O)c1cc2c3c(cc(O)c2[nH]1)N(C(=O)C1Cc2cc(OC)c(OC)c(OC)c2N1)CC3CCl (stereo not given)	-48.7% (active)	-35.1% (active)	-16.2% (active)	-54.7% (active)	-17.9% (active)	-35.9% (active)	-60.6% (active)	-21% (active)	-47.6% (active)	-70.4% (active)	-99.1% (active)	1.56% (active)	-58.1% (active)	-41.3% (active)	-99.4% (active)	-5.75% (active)	-40.6% (active)	-74.7% (active)	-72.3% (active)	-25.1% (active)
COc1cc2cc(c1Cl)N(C)C(=O)C[C@H](OC(=O)[C@H](C)N(C)C(=O)CCS)C[C@]1(C)O[C@H]1[C@H](C)[C@@H]1C[C@@](O)(NC(=O)O1)[C@H](OC)/C=C/C=C(\C)C2	23.2%	69.5%	42.8%	18.3%	7.39% (active)	4.28% (active)	-31.2% (active)	16.3%	13.8%	-65.7% (active)	2.17% (active)	11.7%	64.3%	17.8%	43.6%	37.1%	3.96% (active)	-17.1% (active)	69.3%	1.73% (active)
CCOC(=O)CC[C@H](NC(=O)c1ccc(NC)c2ccccc12)C(=O)OCC	105%	100%	106%	93.6%	101%	92.3%	91.2%	89.9%	102%	106%	104%	92.9%	114%	97.9%	111%	100%	101%	98.1%	86.1%	99.5%
O=c1[nH]c2ccccc2cc1-c1nc2ccncc2[nH]1	85%	79.6%	110%	101%	62.4%	64.3%	90.7%	90.4%	88.6%	83.3%	78.8%	79.1%	113%	98.3%	72.5%	96.6%	78.1%	79.1%	111%	87.3%
COc1ccc2cc(/C=C3\N=C(c4cc(OC)c(OC)c(OC)c4)OC3=O)c(OC)nc2c1	101%	107%	107%	88.9%	111%	97.7%	82.3%	96.7%	100%	117%	110%	90.1%	104%	91.5%	119%	98.2%	98.7%	101%	95.5%	111%
COc1cc(N=Nc2cc(S(=O)(=O)O)cc3cc(S(=O)(=O)O)cc(O)c23)c(C)cc1N=Nc1c(S(=O)(=O)O)cc2cc(Nc3ccccc3)ccc2c1O	99.8%	114%	93.7%	102%	106%	103%	80.1%	101%	102%	129%	103%	84.6%	93.8%	107%	129%	98.2%	109%	103%	111%	102%
O=C1NC(c2ccc(F)cc2)N=C2C(c3ccccc3)=NOC12 (stereo not given)	107%	99.9%	109%	96.5%	112%	103%	92.1%	90.7%	96.8%	116%	110%	105%	112%	115%	105%	107%	108%	105%	96.7%	110%
N#Cc1ccc(N2Cc3cc(Cl)ccc3OC3=C2C(=O)N(Cc2ccccc2)C3=O)cc1	10.8%	100%	96.3%	59%	34.7%	-63.8% (active)	-57.2% (active)	66.3%	-82.4% (active)	-69.2% (active)	-75.7% (active)	-22.3% (active)	-64.4% (active)	-15.9% (active)	-79.8% (active)	-43.3% (active)	69.4%	-60.3% (active)	-56.1% (active)	-35.7% (active)
Cc1cnc(SCc2ccc(Cl)cc2)[nH]c1=S	94.8%	111%	89.5%	94.2%	113%	105%	78.7%	94.4%	92.8%	121%	100%	92.9%	95.8%	101%	132%	95.3%	95.5%	101%	102%	102%
COc1ccc(C2CC(c3ccc(OC)cc3O)=NN2c2ccc(S(N)(=O)=O)cc2)cc1 (stereo not given)	65.6%	59.9%	59.4%	83.2%	14%	20.7%	34%	21.7%	38.5%	29.5%	61.9%	10.8%	121%	61.1%	67.5%	50.5%	-7.99% (active)	69.8%	56.6%	34.1%
COc1ccc(C(=O)c2cc(OC)c(OC)c(OC)c2)cc1OC(=O)CCl	24%	109%	44.5%	22%	8.25% (active)	52.9%	-12.4% (active)	23%	28.7%	16.4%	5.3% (active)	13.3%	71%	34.4%	56.6%	37.3%	17.3%	1.91% (active)	48.9%	5.59% (active)
